Data taken from PubChem BioAssay AID485297 (National Center for Advancing Translational Sciences (NCATS), 2010).
Among all 320,000 compounds or so, about 9,100 (2.8%) were called active. About 3% were inconclusive and are not listed. This is one part of a sample in which actives are shown more often than they occur. Calls follow the shape of the dose curve; as a rule, active = well fitted activation curve with a large enough effect; inconclusive = small, poorly fitted or top-dose-only effect; inactive = no such curve, though single readings can be large or run the other way.

Test: qHTS Assay for Rab9 Promoter Activators; also: nearly all actives have a fitted effect of over 60% in size; as to activation, negative = inhibition: % of control where 0% means no effect
Conditions: Huh7 Rab9 promoter-luciferase reporter, luminescence, 24 h; series mostly up to 9.22 µM; activation, negative = inhibition: at the top concentration
In short: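 Cell-based reporter: Huh7 stable for Rab9 promoter-driven luciferase, plated in reduced-serum medium with 10% FBS at 1500 cells/well, compound-treated 24 h at 37 °C, luminescence read after 10 min reagent.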
Potency is read from the fitted curve at half-maximal effect.

SMILES	Potency	activation, negative = inhibition
CCc1ccc(NC2Nc3cc(C)nn3S2)cc1 (configuration not stated)	3550 nM (active)	–
COc1cccc(C(=O)Nc2cc3c(cc2Br)OCCCO3)c1	2820 nM (active)	–
O=C(CCc1ccccc1F)N1CCN(c2ccccc2)CC1	–	3.89% (inactive)
CCn1nc(C(=O)NNC(=O)C2CSC3(C)CCC(=O)N23)c2ccccc2c1=O (configuration not stated)	–	-0.95% (inactive)
Cc1cc(SCc2c(F)cccc2Cl)nc(=O)[nH]1	–	8.66% (inactive)
COc1ccc(OC)c(S(=O)(=O)Nc2c(C)nn(C)c2C)c1	–	-1.82% (inactive)
Oc1ccc(CN2CCN(c3ncccn3)CC2)cc1	–	9.57% (inactive)
CC(=O)c1ccc(N2CCN(C(=O)c3ccc(Cl)c(S(=O)(=O)NC4CC4)c3)CC2)c(F)c1	–	-4.16% (inactive)
COC(=O)c1ccc(NC(=O)Nc2ccc(C)cc2)cc1	–	27.4% (inactive)
O=C(Nc1cccc(-c2nc3ncccc3o2)c1)c1ccco1	–	2.52% (inactive)
CC(=O)Nc1ccc(NC(=S)NC(=O)/C=C/c2ccccc2)cc1	–	0.0543% (inactive)
CC1CCCC(C)N1C(=O)CSc1nnnn1C1CCCC1 (configuration not stated)	–	22.7% (inactive)
CC1CCN(C(=O)COC(=O)CCC(=O)c2cccs2)CC1	–	-6.38% (inactive)
CC(C)CNC(=O)c1cc(-c2ccc(Br)cc2)on1	3550 nM (active)	–
O=C(/C=C/c1ccco1)Nc1ccc(Oc2ccccc2)cc1	3980 nM (active)	–
COc1ccc(/C=N/Nc2ccccc2C(=O)O)cc1	89.1 nM (active)	–
CC(OC(=O)/C=C/c1ccccc1)C(=O)Nc1ccc(C(N)=O)cc1 (configuration not stated)	–	-1.88% (inactive)
CC(C)c1ccc(N2CCN(C(=O)c3ccccc3NC(=O)/C=C(\C(=O)O)c3ccccc3)CC2)cc1	–	1.27% (inactive)
Cc1cccc(-c2noc(CCC(=O)NC3CCCC3)n2)c1	–	10.7% (inactive)
COc1cc(NC(=O)c2ccc3c(c2)OCO3)ccc1NC(=O)c1cccs1	–	4.9% (inactive)
COc1ccccc1N1CCN(C(=O)C(=O)N/N=C/c2ccccc2F)CC1	–	-6.38% (inactive)
COC(=O)[C@]1(C)CCC[C@@]2(C)C3CC[C@]4(OC(C)=O)C[C@@]3(CCC21)CC4=NO (some centres not stated)	–	0.822% (inactive)

SMILES	Potency	activation, negative = inhibition
CCOc1ccc(Nc2nc(Cl)nc(N3CCN(c4ccc(OC)cc4)CC3)n2)cc1	–	-7.09% (inactive)
O=C(NCCCc1ccccc1)c1cc(COc2c(F)cccc2F)on1	–	24.9% (inactive)
Cc1ccc(S(=O)(=O)Nc2nc(C)cc(N/N=C/c3ccc(O)cc3)n2)cc1	–	2.57% (inactive)
CCc1c(C)nc2cc(C)[nH]n2c1=O	–	1.24% (inactive)
C=CCn1c(SCC(=O)Nc2ccc(NC(C)=O)cc2)nc2sc(C)c(C)c2c1=O	–	-8.33% (inactive)
Cc1ccc(OS(=O)Nc2cccc3nccnc23)cc1 (configuration not stated)	–	7.91% (inactive)
Cc1cccc(-c2noc(-c3ccc(F)cc3)n2)c1	224 nM (active)	–
COc1cc(/C=N/NC(=O)c2ccc(N3CCCC3=O)cc2)ccc1O	3980 nM (active)	–
COc1cc2ccccc2cc1C(=O)Nc1nc(C)c(C(C)=O)s1	3980 nM (active)	–
Cc1ccc(F)cc1NC(=O)CSCc1c(C)noc1C	–	-11.3% (inactive)
Cc1ccc(-c2nc3ccccc3[nH]2)cc1N	1410 nM (active)	–
O=C(Nc1ccc(Cl)cc1)/C(=C1\CCCN1)[N+](=O)[O-]	2820 nM (active)	–
O=C(Nc1ccccc1)c1ccc2c(c1)OCO2	2510 nM (active)	–
CCCCCCCC(=O)OC(CN1CCCCCC1)CN1CCCC1=O (configuration not stated)	–	0.284% (inactive)
Cc1ccc(S(=O)(=O)N(C)C)cc1NC(=O)c1ccc(-n2cncn2)c([N+](=O)[O-])c1	–	-2.73% (inactive)
CN(Cc1ccccc1)C(=O)COc1ccccc1	2240 nM (active)	–
O=C(Nc1nnc(-c2ccco2)o1)c1ccc(S(=O)(=O)N2CCOCC2)cc1	–	-11.2% (inactive)
COc1ccc(-c2nnc(SC(C)C(=O)NC3CC3)o2)cc1 (configuration not stated)	–	3.52% (inactive)
Cc1ccc(COC(=O)CN2C(=O)NC3(CCCC3)C2=O)cc1	–	3.61% (inactive)
CCNC(=O)c1cccc(NC(=O)C2CC(=O)N(CCc3ccccc3)C2)c1 (configuration not stated)	–	-5.09% (inactive)
N#CC1(NC(=O)COC(=O)CCN=C2NS(=O)(=O)c3ccccc32)CCCCC1	–	3.55% (inactive)
O=C(OCc1nnc(-c2ccccc2)o1)c1ccc2c(c1)C(=O)N(CCc1ccccc1)C2=O	–	-10.1% (inactive)

SMILES	Potency	activation, negative = inhibition
O=C(Nc1cccc(C(=O)NC2CC2)c1)c1ccc(F)c(S(=O)(=O)N2CCOCC2)c1	–	1.23% (inactive)
C/C(N)=C(/C#N)C(=O)COC(=O)CNS(=O)(=O)c1ccc(C)cc1	–	14.1% (inactive)
CCOC(=O)c1ccc(NC(=O)CNC(=O)c2ccco2)cc1	–	-2.6% (inactive)
COc1ccc(OCc2n[nH]c(=S)n2N)cc1	–	-6.39% (inactive)
C[C@@H](NC(=O)c1nc[nH]c1C(=O)N1CCN(C(=O)OC(C)(C)C)CC1)c1ccccc1	–	-3.53% (inactive)
O=C(NNc1ncnc2c1cnn2-c1ccccc1)c1ccco1	–	-4.14% (inactive)
CCc1ccc(NC(=O)N2CCN(c3ccccc3)CC2)cc1	–	14.7% (inactive)
CC1(C)CC(=O)C=C(c2ccc(Cl)c(C(F)(F)F)c2)C1	–	-1.53% (inactive)
CC(C#N)(NC(=O)CN1CCN(S(=O)(=O)c2cc(C(F)(F)F)ccc2Cl)CC1)C1CC1 (configuration not stated)	–	2.72% (inactive)
CCOc1cc(CNCCN(C)C)c(Cl)cc1OCC(=O)NCCc1ccccc1	–	-6.67% (inactive)
CN(CCOc1ccccc1)C(=O)c1cc(-c2ccco2)nc2ccccc12	–	-3.8% (inactive)
O=C(CN1CCN(c2ccccn2)CC1)N1CCc2ccccc21	–	-2.95% (inactive)
O=C(Nc1nnc(-c2ccccc2)o1)c1cc(-c2cccs2)nc2ccccc12	–	-1.42% (inactive)
CCNC(=O)CC1C(=O)N(c2ccc(OC)cc2)C(=S)N1CCc1ccncc1 (configuration not stated)	–	1.18% (inactive)
C=C1CCC(N(O)c2cc(C)on2)C(=C)CCC2C1CC2(C)C (configuration not stated)	–	-1.42% (inactive)
CC1CCCC(NC(=O)c2cc(-c3ccncc3)nc3ccccc23)C1C (configuration not stated)	–	13.4% (inactive)
Cc1cc(C(=O)CSc2nc(N)cc(=O)[nH]2)c(C)n1Cc1ccco1	–	-17.4% (inactive)
COc1cccc(NC(=O)CN(C)CC(=O)c2c(N)n(Cc3ccccc3)c(=O)n(C)c2=O)c1	–	1.65% (inactive)
CC(=O)c1ccc(N2Cc3ccccc3C2)cc1	1780 nM (active)	–
Cc1nc(-c2ccccc2)sc1C(=O)/C=C/N(C)C	2820 nM (active)	–
O=C(C[n+]1cc(Br)cc2ccccc21)c1ccc(F)cc1	–	-0.744% (inactive)
CSc1ccc(Cl)c(C(=O)OCC(=O)N2CCNC2=O)c1	–	-0.409% (inactive)

SMILES	Potency	activation, negative = inhibition
CC(=O)NC1C(Oc2ccc(C)cc2)OC2COC(c3ccco3)OC2C1O (configuration not stated)	–	-3.88% (inactive)
O=C(/C=C\c1ccc2c(c1)OCO2)NC1(C(=O)Nc2ccc3c(c2)OCCO3)CCCCC1	–	0.644% (inactive)
O=C(Nc1cccc(Cl)c1)OCc1ccccn1	3980 nM (active)	–
Cc1occc1-c1nnc(SCC(=O)NC2(C#N)CCCC2)n1C	–	-3.34% (inactive)
Cc1cc(C)cc(NC(=O)NC2CCN(CC(=O)Nc3cccc(Cl)c3C)CC2)c1	–	-3.85% (inactive)
Cc1cnc(C(=O)OCC(=O)N2CCc3ccccc32)cn1	–	5.77% (inactive)
COc1ccc(CCNC(=O)CSc2nnc(CNC(=O)c3cccs3)o2)cc1OC	–	-2.09% (inactive)
COc1cccc(N2CCN(CC(=O)Nc3ccnn3C3CCCC3)CC2)c1	–	-21.1% (inactive)
Cc1cc(C(F)(F)F)nn1-c1nc(-c2ccco2)cc(C(F)(F)F)n1	–	1.18% (inactive)
O=C(CN1CCc2cc3c(cc2C1)OCCCO3)Nc1ccccc1	–	-2.47% (inactive)
CC(C)(CNC(=O)Cc1ccc(Cl)cc1Cl)N1CCOCC1	–	-1.21% (inactive)
N#Cc1ccc(CN2CCN(CC(=O)Nc3ccccc3C(=O)NC3CC3)CC2)cc1	–	-2.19% (inactive)
Cc1ccc(-n2c(C)cc(/C=C(\C#N)C(=O)NCC3CCCO3)c2C)cc1 (configuration not stated)	3980 nM (active)	–
CCC(=O)Nc1ccc2nn(-c3ccc(F)cc3)nc2c1	631 nM (active)	–
CC(=O)Nc1ccc(S(=O)(=O)Nc2ccc(N3CCOCC3)c(F)c2)cc1	–	5.03% (inactive)
Cc1cccc(NC(=O)/C=C/c2ccc3c(c2)OCO3)n1	562 nM (active)	–
COc1ccc(Cc2nnc(NC(=O)c3ccc(OC)cc3OC)s2)cc1	–	28.2% (inactive)
COc1ccc(-c2sc3ccc(OC)cc3c2C#Cc2ccccn2)cc1	–	-0.366% (inactive)
CCOC(OCC)c1ccc(/C=C\c2nccc(N)n2)cc1	1780 nM (active)	–
Cc1ccc(-c2cn3cc([N+](=O)[O-])ccc3n2)cc1	355 nM (active)	–
O=C(NCCCN1CCOCC1)c1cc(-c2cccc(O)c2)on1	–	-6.12% (inactive)
O=C(COC(=O)c1ccc(O)cc1O)NNC(=O)c1cccs1	–	-3.69% (inactive)

SMILES	Potency	activation, negative = inhibition
O=C(Nc1nnc(C2CC2)s1)c1ccccn1	447 nM (active)	–
CCOCC(=O)NCc1ccc2c(c1)cc(C)n2C	–	0.0404% (inactive)
Cc1ccsc1C(=O)NC1CCCCC1C (configuration not stated)	–	-3.85% (inactive)
Cc1ccc(SCCC(=O)Nc2cc(C)on2)cc1	–	0.952% (inactive)
Cc1cccc(N(Cc2ccccc2)C(=O)c2ccccc2F)c1	–	8.75% (inactive)
O=C(Nc1ccncc1)c1cc2ccccc2o1	–	28.1% (inactive)
N#C/C(=C1/CCCN1)c1ccccn1	–	-3.34% (inactive)
CC(=O)c1ccc(NC(=O)CSC(=S)N2CCCC2)cc1	–	12.2% (inactive)
CN(C)c1nnnn1-c1ccc(Cl)cc1	–	2.01% (inactive)
Cc1ccc(C(=O)COc2cccc(NC(=O)c3ccco3)c2)cc1	–	-4.08% (inactive)
C1=C(CCNc2ncnc3c2cnn3-c2ccccc2)CCCC1	2820 nM (active)	–
C=CCN1C(=O)C(Cc2cccc(Cl)c2)S/C1=N/N=C/c1ccco1 (configuration not stated)	–	-2.42% (inactive)
Cc1cc(NC(=O)COc2ccc([N+](=O)[O-])cc2)no1	–	2.19% (inactive)
COc1ccc(/C=C/c2nnc(NC(=O)C(C)C)s2)cc1	–	24.8% (inactive)
Cc1cccc(C(=O)c2cccc(C)c2)c1	–	0.0012% (inactive)
Cc1ccc(CN2CC(C(=O)N3CCN(S(=O)(=O)c4ccccc4)CC3)CC2=O)cc1 (configuration not stated)	–	-0.553% (inactive)
CC(C)CNC(=O)CC(NCC(C)C)C(=O)O (configuration not stated)	–	1.69% (inactive)
CCNc1nc(-c2cc3ccccc3o2)cs1	1260 nM (active)	–
CCSc1ccccc1C(=O)Nc1ccc2c(c1)OCO2	–	23.9% (inactive)
